Compounds with a hit are over-represented: about 17% of the library has one in this group of screens.
HT1080 IDH1KD tx: toxicity to HT-1080 IDH1 knockdown cells (counter line) | Potency, µM (titrated, usually from 46.1 µM), inactives show top-dose activity, negative = toxicity, hits mostly cytotoxic | AID 686971 | hit rate 2% among 360,000 | HT-1080 IDH1 knockdown viability, ATP luminescence, 48 h;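 further: 0% = DMSO wells and -100% = cell-free medium wells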
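% activity derives from luminescence (CellTiter-Glo), normalised to DMSO and no-cell wells. HT-1080-IDH1KD cells, 750/well, had 48 h compound exposure at 37 °C.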
HT1080NT lethal: kills 2HG-producing HT-1080-NT fibrosarcoma cells; Potency, µM (series often up to 46.1 µM), without a hit: at the top dose activity, negative = less viability, actives largely listed as cytotoxic; hit rate 1.6% among 360,000; HT-1080-NT fibrosarcoma viability, CellTiter-Glo ATP luminescence, 48 h;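 further: NT is the 2HG producing partner of a matched IDH1 knockdown line; 0% = DMSO-treated cells and -100% = media-only wells without cells; nearly all actives have a fitted effect of over 55% in size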
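Viability by CellTiter-Glo luminescence after 48 h compound exposure at 37C of HT-1080-NT cells (750/well, RPMI, 5% FBS). % activity scaled between DMSO wells and medium-only wells, then curve-fitted and categorized by curve class.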
HepG2 viability: kills HepG2 cells in TGF-b inhibitor counter-screen. HepG2 CAGA-GFP viability, ATP luminescence, 18 h. Potency, µM (highest dose often 46.1 µM), without a hit: top-dose activity change, negative = cytotoxicity, most hits filed as cytotoxic. hit rate 0.76% among 410,000. AID 588856
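HepG2 CAGA-GFP cells (1000/well, DMEM with 1% FBS) received compound, then TGF-beta at 500 pg/mL final, and were incubated 18 hours at 37 degrees C. Viability was read by CellTiter-Glo luminescence. Media-only wells were set as complete cell-killing and DMSO as no toxicity.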
TGFb SMAD3 inh: TGF-b pathway inhibition. AID 588855. Potency, µM (titrated, usually from 46.1 µM), for inactives: top-dose activity, negative = inhibition, hits mostly inhibitors. HepG2 CAGA-GFP TGF-b/SMAD3 reporter, GFP fluorescence, 18 h; TGF-beta stimulated, 500 pg/mL final. hit rate 1.2% among 410,000; further: on the % scale 0 is the no-effect control and ±100 the full control effect; nearly all actives have a fitted effect of over 65% in size
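Smad-responsive CAGA-GFP expression was quantified in HEPG2 cells exposed to compounds and 500 pg/mL final TGF-beta for 18 h at 37 degrees C; unstimulated wells defined full inhibition.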
DT40 TDP1 CPT: growth inhibition of DT40 Tdp1-/-;hTDP1 cells with camptothecin (screen for TDP1 inhibitors); chicken DT40 Tdp1-/-;hTDP1 cells + 20 nM CPT, ATP luminescence, 48 h; AID 686979; hit rate 12% among 420,000; Potency, µM (top dose mostly 46.2 µM), for inactives: at the top dose activity change, negative = growth inhibition, usual class: inhibitors; further: on the % scale 0 is the no-effect control and ±100 the full control effect; nearly all actives have a fitted effect of over 55% in size
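Chicken DT40 Tdp1-/- cells stably complemented with human TDP1 were seeded at 400 cells/well in medium containing 20 nM camptothecin, exposed to pin-transferred compounds, and grown at 37 °C for at least 48 hr. Viability was read as ATP luminescence.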
TDP1 cell noCPT: qHTS for Inhibitors of human tyrosyl-DNA phosphodiesterase 1 (TDP1): qHTS in cells in absence of CPT. DT40 Tdp1-/- hTDP1 cells, no CPT, ATP luminescence, 48 h. Potency, µM (series often up to 46.2 µM), for the others: top-dose activity change, negative = growth inhibition, actives largely listed as inhibitors. hit rate 15% among 420,000. AID 686978, 2013; further: on the % scale 0 is the no-effect control and ±100 the full control effect; nearly all actives have a fitted effect of over 55% in size
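DT40 Tdp1-/-;hTDP1 cells, no CPT (DMSO vehicle only), 400 cells/well; compounds pin-transferred; ≥48 hr, 37 °C; CellTiter-Glo 30 min RT dark, luminescence read.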
The depositor's hits bear a star; u = inconclusive; x = no result shown; [ ] = another dose, or the depositor's remark. The call rests on the fitted dose curve; in most records, active means well fitted curve in the direction sought with a large enough effect; inconclusive means small, poorly fitted or top-dose-only effect, or another doubt; inactive means no such curve, though single readings can be large; an effect the other way counts as inactive or inconclusive. Potency means the concentration at half of the fitted maximal effect.

SMILES | HT1080 IDH1KD tx | HT1080NT lethal | HepG2 viability | TGFb SMAD3 inh | DT40 TDP1 CPT | TDP1 cell noCPT
CCOC(=O)c1c(C)n(-c2ccc(OC)cc2)c2ccc(OC(=O)COc3ccccc3)cc12 | x | x | -30% | u | u | 21µM*
COc1ccc(CN(C(=O)c2nsc(Cl)c2Cl)C(C(=O)NC2CCCC2)c2ccc(C)cc2)cc1 (configuration not stated) | u | -27% | 13% | u | 12µM* | 15µM*
COC(=O)C(NC(=O)c1ccccc1C)(Nc1ncc(S(=O)(=O)c2ccc([N+](=O)[O-])cc2)s1)C(F)(F)F (configuration not stated) | u | u | -18% | -12% | u | u
O=C(COC(=O)c1ccc[nH]c1=O)NCC12CC3CC(CC(C3)C1)C2 | -3% | 0% | 1% | 10% | -15% | 5%
Nc1nc(CN2CCN(Cc3ccccc3)CC2)nc(Nc2ccc3c(c2)OCCO3)n1 | -6% | -1% | -52% | 13% | -29% | -26%
COc1cc(NC(=O)CCc2c(C)nc3c(-c4ccc(F)cc4)c(C)nn3c2C)cc(OC)c1OC | x | x | -5% | -1% | 5.2µM* | 6.5µM*
COc1ccc(NC(=O)CSc2nnc(-c3cnccn3)n2C)cc1OC | 2% | 14% | 3% | 12% | 0% | 13%
COc1ccc(-n2c(=O)c(-c3ccccc3)nc3cnc(N4CCNCC4)nc32)cc1 | x | x | x | x | -9% | 5%
COc1cccc(C(=O)Nc2ccc3nc(SCC(=O)N4CCOCC4)sc3c2)c1 | x | x | 0% | 0% | 15µM* | 13µM*
Cc1cc(C(=O)N2CCOCC2)n(-c2ccccc2)n1 | -1% | -10% | 1% | -1% | 0% | -5%
COc1cccc2[nH]c3c(N4CCC(C)CC4)ncnc3c12 | -19% | -6% | -30% | 14% | 26µM* | 18µM*
CC(=O)c1ccc(OCCCC(=O)Nc2cc(Cl)ccc2-n2cncn2)cc1 | 0% | -3% | -62% | u | -3% | -18%
CCOC(=O)N=Nc1c(O)n(CC(=O)OC)c2ccccc12 | 15% | 16% | -3% | 10% | 2% | 4%
O=C(NNC(=O)c1ccccc1O)c1ccc(Br)cc1 | u | -29% | -29% | 0% | u | u
O=C(N/N=C/c1cccs1)c1ccc(-n2cccc2)cc1 | 19% | 1% | -7% | 9% | 2% | u
O=C(NCCN1CCN(c2ccccc2)CC1)Nc1ccc(Cl)cc1 | -17% | u | -8% | -25% | -5% | -26%
OCCN1CCN(c2ncnc3c2c(-c2ccccc2)cn3-c2ccc(Br)cc2)CC1 | 23µM* | 16µM* | -1% | 1% | u | u
O=C1c2ccccc2C(=O)c2cc(Cn3cc(-c4cccc(C(F)(F)F)c4)nn3)ccc21 | x | x | 15% | 4% | u | -9%
CC(C)Oc1ccc(CNC(=O)CCCN2C(=O)C(c3ccccc3)Oc3cccnc32)cc1 (configuration not stated) | 7% | 5% | 0% | 11% | -23% | 12%

Screening results deposited in PubChem by National Center for Advancing Translational Sciences (NCATS).
